The full ranking holds about 81,000 sequences; the median of “one-hybrid fitness for binding parS DNA” is about -0.17, and the highest 2% start at about 0.51. This excerpt belongs to a sample that is enriched for the highest values.
B1: Caulobacter ParB omega fusion; a variant is named by its letters at X, in order, B8GW30 (parent)
chain: MESVVVGEPGMSEGRRGLGRGLSALLGEVDAAPAQAPGEQLGGSREAPIEILQRNPDQPRRTFREEDLEDLSNSIREKGVLQPILVRPSPDTAGEYQIVAGERAWRAAQRAGLKTVPIMVRELDDLAVLEIGIIENVQRADLNVLEEALSYKVLMEKFERTQENIAQTIGKSXSHVANXMRLLXLPDEVQSYLVSGELTAXHARAIAAAADPVALAKQIIEGGLSVRETEALARKAPNLSAGKSKGGRPPRVKDTDTQALESDLSSVLGLDVSIDHRGSTGTLTITYATLEQLDDLCNRLTRGI

Variants of: B1
Test: one-hybrid fitness for binding parS DNA (scaled: cognate 1, non-cognate 0); higher = stronger binding
Settings: with parS DNA site
How it was run: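 Fitness is the rescaled log change in variant-to-wild-type read ratio, measured by Illumina sequencing of plasmids before and after bacterial one-hybrid selection. The scale puts cognate at 1 and non-cognate at 0. Selection of Caulobacter ParB libraries, four specificity codons randomised, took place in E. coli USO with a HIS3 reporter, site 19 bp from the promoter, over 48 hours at 37°C on M9-minus-histidine with 0.1 mM IPTG and 5 mM 3-AT.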

VGER and ETLC cannot be ordered by “one-hybrid fitness for binding parS DNA” value: ≤ 0.2 for the first, ≤ 0.2 for the second.

ETVR and LAFP cannot be ordered by “one-hybrid fitness for binding parS DNA” value: ≤ 0.2 for the first, ≤ 0.2 for the second.

GGRS and KQSE cannot be ordered by “one-hybrid fitness for binding parS DNA” value: ≤ 0.2 for the first, ≤ 0.2 for the second.

PDSM and LRGD cannot be ordered by “one-hybrid fitness for binding parS DNA” value: ≤ 0.2 for the first, ≤ 0.2 for the second.

Going from RKEQ to RMEN, the “one-hybrid fitness for binding parS DNA” value rises from ≤ 0.2 to 0.369.

RDEC and RPEC cannot be ordered by “one-hybrid fitness for binding parS DNA” value: ≤ 0.2 for the first, ≤ 0.2 for the second.

RKEI and RMEH cannot be ordered by “one-hybrid fitness for binding parS DNA” value: ≤ 0.2 for the first, ≤ 0.2 for the second.

Going from RCEC to RLEI, the “one-hybrid fitness for binding parS DNA” value falls from 0.866 to ≤ 0.2.

Compared with RLEC, RMEC is lower in “one-hybrid fitness for binding parS DNA” value: 0.947 for the first, 0.878 for the second.

First: RKEC
Second: RLER
The “one-hybrid fitness for binding parS DNA” value of the first is higher: 0.893 for the first, ≤ 0.2 for the second.

LRQY and VQGR cannot be ordered by “one-hybrid fitness for binding parS DNA” value: ≤ 0.2 for the first, ≤ 0.2 for the second.

HFMV and TEEC cannot be ordered by “one-hybrid fitness for binding parS DNA” value: ≤ 0.2 for the first, ≤ 0.2 for the second.

FLDS and HFDS cannot be ordered by “one-hybrid fitness for binding parS DNA” value: ≤ 0.2 for the first, ≤ 0.2 for the second.

QTWK and CLLK cannot be ordered by “one-hybrid fitness for binding parS DNA” value: ≤ 0.2 for the first, ≤ 0.2 for the second.

TGRC and RHEF cannot be ordered by “one-hybrid fitness for binding parS DNA” value: ≤ 0.2 for the first, ≤ 0.2 for the second.

RIER and RREH cannot be ordered by “one-hybrid fitness for binding parS DNA” value: ≤ 0.2 for the first, ≤ 0.2 for the second.

Compared with RAEM, RREC is higher in “one-hybrid fitness for binding parS DNA” value: 0.246 for the first, 0.731 for the second.

RREP and RAER cannot be ordered by “one-hybrid fitness for binding parS DNA” value: ≤ 0.2 for the first, ≤ 0.2 for the second.

First: RAEC
Second: RIEC
The “one-hybrid fitness for binding parS DNA” value of the first is higher: 0.807 for the first, 0.791 for the second.

Going from RIEY to RHEC, the “one-hybrid fitness for binding parS DNA” value rises from 0.338 to 0.851.

Compared with RHEQ, GGWR is lower in “one-hybrid fitness for binding parS DNA” value: 0.223 for the first, ≤ 0.2 for the second.

ITFG and ITHW cannot be ordered by “one-hybrid fitness for binding parS DNA” value: ≤ 0.2 for the first, ≤ 0.2 for the second.

KYTR and QQLK cannot be ordered by “one-hybrid fitness for binding parS DNA” value: ≤ 0.2 for the first, ≤ 0.2 for the second.

YTGV and RFEI cannot be ordered by “one-hybrid fitness for binding parS DNA” value: ≤ 0.2 for the first, ≤ 0.2 for the second.

First: RSEC
Second: NFEC
The “one-hybrid fitness for binding parS DNA” value of the first is higher: 0.739 for the first, ≤ 0.2 for the second.

First: RTEK
Second: RSEN
The “one-hybrid fitness for binding parS DNA” value of the first is lower: ≤ 0.2 for the first, 0.333 for the second.

Compared with RSED, RFEC is higher in “one-hybrid fitness for binding parS DNA” value: ≤ 0.2 for the first, 0.727 for the second.

Going from RTEY to RTEC, the “one-hybrid fitness for binding parS DNA” value rises from 0.414 to 0.874.

YRPK and DVSL cannot be ordered by “one-hybrid fitness for binding parS DNA” value: ≤ 0.2 for the first, ≤ 0.2 for the second.

PMLT and QLTV cannot be ordered by “one-hybrid fitness for binding parS DNA” value: ≤ 0.2 for the first, ≤ 0.2 for the second.

First: RLQW
Second: SPHY
The “one-hybrid fitness for binding parS DNA” value of the first is higher: 0.245 for the first, ≤ 0.2 for the second.

KVAV and NKDH cannot be ordered by “one-hybrid fitness for binding parS DNA” value: ≤ 0.2 for the first, ≤ 0.2 for the second.

AYAS and MADT cannot be ordered by “one-hybrid fitness for binding parS DNA” value: ≤ 0.2 for the first, ≤ 0.2 for the second.

Compared with LSCT, RTSA is higher in “one-hybrid fitness for binding parS DNA” value: ≤ 0.2 for the first, 0.591 for the second.

First: RWSA
Second: RSSA
The “one-hybrid fitness for binding parS DNA” value of the first is lower: 0.429 for the first, 0.583 for the second.

NASA and NTSA cannot be ordered by “one-hybrid fitness for binding parS DNA” value: ≤ 0.2 for the first, ≤ 0.2 for the second.

Compared with RCSA, DTSA is lower in “one-hybrid fitness for binding parS DNA” value: 0.575 for the first, ≤ 0.2 for the second.

Compared with RASA, DASA is lower in “one-hybrid fitness for binding parS DNA” value: 0.595 for the first, ≤ 0.2 for the second.

First: RDSA
Second: RGSA
The “one-hybrid fitness for binding parS DNA” value of the first is lower: ≤ 0.2 for the first, 0.399 for the second.

RPSA and CEWG cannot be ordered by “one-hybrid fitness for binding parS DNA” value: ≤ 0.2 for the first, ≤ 0.2 for the second.

PPVE and RGTE cannot be ordered by “one-hybrid fitness for binding parS DNA” value: ≤ 0.2 for the first, ≤ 0.2 for the second.

VPLK and LSLN cannot be ordered by “one-hybrid fitness for binding parS DNA” value: ≤ 0.2 for the first, ≤ 0.2 for the second.

KMRA and APLY cannot be ordered by “one-hybrid fitness for binding parS DNA” value: ≤ 0.2 for the first, ≤ 0.2 for the second.

YCRA and PHDR cannot be ordered by “one-hybrid fitness for binding parS DNA” value: ≤ 0.2 for the first, ≤ 0.2 for the second.

Compared with INAG, RFSA is higher in “one-hybrid fitness for binding parS DNA” value: ≤ 0.2 for the first, 0.572 for the second.

First: DHSA
Second: RMSA
The “one-hybrid fitness for binding parS DNA” value of the first is lower: ≤ 0.2 for the first, 0.59 for the second.

First: RHSA
Second: NMSA
The “one-hybrid fitness for binding parS DNA” value of the first is higher: 0.515 for the first, ≤ 0.2 for the second.

DLSA and SFSA cannot be ordered by “one-hybrid fitness for binding parS DNA” value: ≤ 0.2 for the first, ≤ 0.2 for the second.

Compared with CFSA, RLSA is higher in “one-hybrid fitness for binding parS DNA” value: ≤ 0.2 for the first, 0.587 for the second.

RESA and QQWL cannot be ordered by “one-hybrid fitness for binding parS DNA” value: ≤ 0.2 for the first, ≤ 0.2 for the second.

HSTQ and QIPS cannot be ordered by “one-hybrid fitness for binding parS DNA” value: ≤ 0.2 for the first, ≤ 0.2 for the second.

NIHV and LAFG cannot be ordered by “one-hybrid fitness for binding parS DNA” value: ≤ 0.2 for the first, ≤ 0.2 for the second.

NNTV and SRTI cannot be ordered by “one-hybrid fitness for binding parS DNA” value: ≤ 0.2 for the first, ≤ 0.2 for the second.

LHLI and FTFT cannot be ordered by “one-hybrid fitness for binding parS DNA” value: ≤ 0.2 for the first, ≤ 0.2 for the second.

Compared with RKAT, RKFH is lower in “one-hybrid fitness for binding parS DNA” value: 0.818 for the first, 0.211 for the second.

First: RKAK
Second: RKFT
The “one-hybrid fitness for binding parS DNA” value of the first is lower: ≤ 0.2 for the first, 0.771 for the second.

RKFD and RKAR cannot be ordered by “one-hybrid fitness for binding parS DNA” value: ≤ 0.2 for the first, ≤ 0.2 for the second.

TVYC and QLDE cannot be ordered by “one-hybrid fitness for binding parS DNA” value: ≤ 0.2 for the first, ≤ 0.2 for the second.

Going from GTYL to RKIA, the “one-hybrid fitness for binding parS DNA” value rises from ≤ 0.2 to 0.451.

Going from RKYA to RKSA, the “one-hybrid fitness for binding parS DNA” value rises from 0.579 to 0.717.

Going from NKHA to RKQA, the “one-hybrid fitness for binding parS DNA” value rises from ≤ 0.2 to 0.712.

First: RKPA
Second: RKHA
The “one-hybrid fitness for binding parS DNA” value of the first is lower: 0.223 for the first, 0.67 for the second.

AYMW and WTLN cannot be ordered by “one-hybrid fitness for binding parS DNA” value: ≤ 0.2 for the first, ≤ 0.2 for the second.

CKRT and VEKG cannot be ordered by “one-hybrid fitness for binding parS DNA” value: ≤ 0.2 for the first, ≤ 0.2 for the second.

ALQI and MAKW cannot be ordered by “one-hybrid fitness for binding parS DNA” value: ≤ 0.2 for the first, ≤ 0.2 for the second.

GFDC and WTHF cannot be ordered by “one-hybrid fitness for binding parS DNA” value: ≤ 0.2 for the first, ≤ 0.2 for the second.

Going from RKLA to NKRA, the “one-hybrid fitness for binding parS DNA” value falls from 0.547 to ≤ 0.2.

Going from RKRA to RKGA, the “one-hybrid fitness for binding parS DNA” value falls from 0.774 to 0.694.

QRWL and LNLV cannot be ordered by “one-hybrid fitness for binding parS DNA” value: ≤ 0.2 for the first, ≤ 0.2 for the second.

PQAL and PVGY cannot be ordered by “one-hybrid fitness for binding parS DNA” value: ≤ 0.2 for the first, ≤ 0.2 for the second.

Compared with PLAI, RIYW is higher in “one-hybrid fitness for binding parS DNA” value: ≤ 0.2 for the first, 0.296 for the second.

Compared with RVVA, DVKA is lower in “one-hybrid fitness for binding parS DNA” value: 0.565 for the first, ≤ 0.2 for the second.

Going from RVKA to DVVA, the “one-hybrid fitness for binding parS DNA” value falls from 0.756 to ≤ 0.2.

NVVA and SVKA cannot be ordered by “one-hybrid fitness for binding parS DNA” value: ≤ 0.2 for the first, ≤ 0.2 for the second.

ALNW and ACFK cannot be ordered by “one-hybrid fitness for binding parS DNA” value: ≤ 0.2 for the first, ≤ 0.2 for the second.

First: PSMV
Second: RTIA
The “one-hybrid fitness for binding parS DNA” value of the first is lower: ≤ 0.2 for the first, 0.542 for the second.

For RTPA, the “one-hybrid fitness for binding parS DNA” value was 0.363.
